Measured values: the supplement of paper PMC10981050
Where “and” joins values, the source holds several entries; their conditions need not be identical. Equal entries are not always repeated. Structures can show the parent of a compound that is named as a salt.

Legend:
Assay in all cases: cell viability relative to vehicle control; higher = less cytotoxic
Conditions in all cases: 10 µM
K562 = tested on: K562
Outline: (§1)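 Four leukaemia lines, as CRISPR-edited mutant clones and isogenic wild-type clones, were tested against Selleck bioactive, kinase and epigenetic probe libraries after removal of identity-inconsistent compounds. Cells were exposed to a single 10 µM dose for 48 h, and CellTiter-Glo luminescence was then read. Viability was calculated relative to the on-plate vehicle control.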

MARIMO = tested on: MARIMO
Outline: as §1

MOLM14 = tested on: MOLM14
Outline: as §1

OCI-AML2 = tested on: OCI-AML2
Outline: as §1

Compound	cell viability (K562; SRSF2 genotype: SRSF2 P95H/wt)	cell viability (K562; SRSF2 genotype: SRSF2 wt/wt)	cell viability (MARIMO; SRSF2 genotype: SRSF2 P95H/wt)	cell viability (MARIMO; SRSF2 genotype: SRSF2 wt/wt)	cell viability (MOLM14; SRSF2 genotype: SRSF2 P95H/wt)	cell viability (MOLM14; SRSF2 genotype: SRSF2 wt/wt)	cell viability (OCI-AML2; SRSF2 genotype: P95H/wt)	cell viability (OCI-AML2; SRSF2 genotype: wt/wt)
CC(C)(C)C(=O)Oc1ccc(S(=O)(=O)Nc2ccccc2C(=O)NCC(=O)O)cc1 [Sivelestat sodium tetrahydrate]	101% and 94.9%	102%	96.7%	102%	106%	100%	96.5%	99.2%
Clc1ccc2c(c1)CCc1cccnc1C2=C1CCNCC1 [Desloratadine]	90.9% and 102%	93.2%	80.7%	83.5%	88.8%	94.3%	94.8%	81.9%
CCOC(C)OCCc1ccccc1 (stereo unspecified) [Efetaal]	105% and 100%	108%	97.8%	99.3%	107%	107%	104%	98.9%
CC(C)(C)C(=O)OCOP(=O)(COCCn1cnc2c(N)ncnc21)OCOC(=O)C(C)(C)C [Adefovir Dipivoxil (Preveon, Hepsera)]	59.1% and 71.3%	75.8%	30.7%	36.8%	0.75%	0.59%	0.85%	2.98%
CN(C(Cc1ccc(OS(=O)(=O)c2cccc3cnccc23)cc1)C(=O)N1CCN(c2ccccc2)CC1)S(=O)(=O)c1cccc2cnccc12 (stereo unspecified)	80.8% and 87.8%	83.5%	74.4%	72.7%	79.8%	74.6%	75.7%	76.4%
CNC(=O)c1ccc(-c2cnc3ncc(Cc4ccc5ncccc5c4)n3n2)cc1F	95% and 101%	102%	107%	115%	103%	110%	111%	110%
CC1=C(C(=O)Nc2ccc3[nH]ncc3c2)C(c2ccc(F)cc2)NC(=O)N1 (stereo unspecified)	101% and 97.9%	110%	102%	99.9%	38.5%	91.7%	33.7%	51.5%
C[C@H](NC(=O)c1c(N)nn2cccnc12)c1cc2cccc(C#Cc3cnn(C)c3)c2c(=O)n1-c1ccccc1	88.3% and 88.5%	94.3%	71%	63.4%	54.3%	57.1%	32.2%	41.6%
CC[C@H]1OC(=O)[C@H](C)[C@@H](O[C@H]2C[C@@](C)(OC)[C@@H](O)[C@H](C)O2)[C@H](C)[C@@H](O[C@@H]2O[C@H](C)C[C@H](N(C)C)[C@H]2O)[C@](C)(OC)C[C@@H](C)C(=O)[C@H](C)[C@@H](O)[C@]1(C)O [Clarithromycin (Biaxin, Klacid)]	105% and 111%	107%	99%	102%	99.6%	104%	108%	91.7%
COc1cccc(-c2c(C)n(Cc3c(F)cccc3C(F)(F)F)c(=O)n(C[C@H](NCCCC(=O)O)c3ccccc3)c2=O)c1F [Elagolix Sodium]	97% and 93%	96.3%	104%	115%	99%	101%	110%	104%
CC1(C)CC[C@]2(C(=O)O[C@@H]3O[C@H](CO)[C@@H](O)[C@H](O)[C@H]3O)CC[C@]3(C)C(=CC[C@@H]4[C@@]5(C)CC[C@H](O[C@@H]6O[C@H](C(=O)O)[C@@H](O)[C@H](O)[C@H]6O)C(C)(C)[C@@H]5CC[C@]43C)[C@@H]2C1 [Chikusetsusaponin IVa]	100% and 103%	106%	103%	114%	102%	105%	104%	111%
CCc1ccc(/C=C2/SC(=S)NC2=O)cc1	106% and 101%	102%	100%	108%	105%	104%	91%	91.2%
NCCCCCN [Cadaverine]	104% and 94%	99.5%	100%	101%	95.9%	101%	97.1%	97.7%
C[C@@H]1[C@H]2c3cc4c(cc3O[C@@]35OCOC3=CC(=O)[C@H](C[C@H]1C)[C@@H]25)OCO4 [Sauchinone]	92.2% and 99.5%	100%	87.5%	92.9%	55.1%	94.9%	87.6%	86.8%
C/C=C(\C)C(=O)OC1c2c(ccc3ccc(=O)oc23)OC(C)(C)C1OC(=O)/C(C)=C/C (stereo unspecified) [Praeruptorin B]	83.5% and 92.2%	90.4%	84.4%	111%	109%	94.7%	89.5%	91.6%
OC[C@@H](O)[C@@H](O[C@@H]1O[C@H](CO)[C@H](O)[C@H](O)[C@H]1O)[C@H](O)[C@@H](O)CO [Lactitol]	101% and 92.3%	98.9%	94.4%	100%	99.8%	101%	91%	95.1%
CNC(=O)c1cccc(-c2ccc3c(N4CCOC[C@@H]4C)nc(N4CCOC[C@@H]4C)nc3n2)c1 [Vistusertib (AZD2014)]	44.8% and 43.3%	38.4%	60.8%	48.5%	35.1%	28.9%	29.2%	28.8%
CCc1ccc(Cc2ccc3c(c2)[C@]2(OC3)O[C@H](CO)[C@@H](O)[C@H](O)[C@H]2O)cc1 [Tofogliflozin(CSG 452)]	81.3% and 83.7%	81.2%	77.3%	88.5%	80.2%	82.5%	93.8%	85.6%
CN(C)Cc1ccc(-c2nc3cccc4c3n2CCNC4=O)cc1	108% and 106%	110%	76.7%	78.9%	65.5%	34.3%	55.2%	67.9%

Compound	cell viability (K562; SRSF2 genotype: SRSF2 P95H/wt)	cell viability (K562; SRSF2 genotype: SRSF2 wt/wt)	cell viability (MARIMO; SRSF2 genotype: SRSF2 P95H/wt)	cell viability (MARIMO; SRSF2 genotype: SRSF2 wt/wt)	cell viability (MOLM14; SRSF2 genotype: SRSF2 P95H/wt)	cell viability (MOLM14; SRSF2 genotype: SRSF2 wt/wt)	cell viability (OCI-AML2; SRSF2 genotype: P95H/wt)	cell viability (OCI-AML2; SRSF2 genotype: wt/wt)
COc1cc(O)c(C(=O)Nc2nc(C(=O)NCCN(C(C)C)C(C)C)cs2)cc1OC [Acotiamide hydrochloride]	93.4% and 91.4%	103%	98%	98.8%	97%	98.8%	97.1%	98.7%
CC(=O)OCC1=C[C@@H]2OC(=O)C3=CO[C@@H](O[C@@H]4O[C@H](CO)[C@@H](O)[C@H](O)[C@H]4O)[C@H]1[C@@H]32 [Asperulosid]	83.4% and 85.5%	85.5%	85.2%	94.3%	85%	88%	88.5%	113%
Cc1noc(NS(=O)(=O)c2ccc(N)cc2)c1C [Sulfisoxazole]	106% and 97.9%	107%	98.5%	104%	97.6%	103%	98.5%	104%
CN1[C@@H]2CC[C@H]1C[C@@H](OC(c1ccccc1)c1ccccc1)C2 [Benztropine mesylate]	82.3% and 93.2%	87%	81.9%	91.2%	83.7%	100%	88%	79.9%
CCOc1ccc(Cc2cc([C@@H]3O[C@H](CO)[C@@H](O)[C@H](O)[C@H]3O)ccc2Cl)cc1 [Dapagliflozin]	93.8% and 97.1%	105%	102%	96.9%	95.9%	99.4%	97.7%	105%
Oc1cc(O)c(Cl)cn1 [Gimeracil]	105% and 98.5%	92.4%	101%	109%	102%	107%	101%	111%
CSc1cccc(Nc2ncc3cc(-c4c(Cl)cccc4Cl)c(=O)n(C)c3n2)c1	6.76% and 14.3%	9.82%	34.3%	65.4%	26.6%	31.6%	12.8%	20.9%
OC[C@H]1O[C@@H](Oc2cc3c(O)cc(O)cc3[o+]c2-c2ccc(O)c(O)c2)[C@H](O)[C@@H](O)[C@@H]1O [Cyanidin-3-O-glucoside chloride]	93.5% and 89%	87.1%	91.6%	92.6%	90.4%	91.1%	83%	86.2%
CC(=O)N1CCN(CCOc2ccc(C3CCN(C4=Nn5c(nnc5C(F)(F)F)CC4)CC3)cc2)CC1	68.5% and 73%	71.5%	60.6%	57.4%	53.5%	53.2%	49.8%	59.7%
COc1cc(O)c(C(=O)/C=C/c2ccccc2)c(OC)c1 [Flavokawain B]	23.3% and 39%	58%	34.5%	39%	22.6%	11.3%	22.8%	25.2%
Cc1ncc([N+](=O)[O-])n1CC(O)CCl (stereo unspecified) [Ornidazole]	96.6% and 100%	94.7%	102%	104%	91.9%	105%	103%	106%
O=C(Nc1ccncc1)c1cc([N+](=O)[O-])ccc1Cl	102% and 101%	91.5%	106%	102%	70.5%	106%	83.2%	73.9%
CCOc1cc(CC(=O)N[C@@H](CC(C)C)c2ccccc2N2CCCCC2)ccc1C(=O)O [Repaglinide]	105% and 100%	97.6%	103%	101%	102%	101%	108%	116%
O=C(Cn1nnc(-c2ccncc2)c1-c1ccccc1)Nc1ccc(-c2ccccc2)cn1	58% and 48.3%	57.6%	51.6%	53.3%	54.6%	51.1%	35.9%	40.8%
CC(=O)Oc1ccccc1C(=O)O.CC(=O)Oc1ccccc1C(=O)O.NC(N)=O [Carbasalate Calcium]	105% and 106%	102%	104%	105%	104%	103%	102%	97.8%
c1ccc2c(Oc3nc(Nc4ccc(N5CCOCC5)cc4)c4ncn(C5CCCCC5)c4n3)cccc2c1 [Purmorphamine]	91.9% and 105%	98.2%	86.5%	94.4%	45.9%	48.7%	58.9%	64%
O=c1cc(-c2ccc(O)c(O)c2)oc2cc(O)c([C@@H]3O[C@H](CO)[C@@H](O)[C@H](O)[C@H]3O)c(O)c12 [Homoorientin]	90.2% and 85%	84.1%	83.8%	90%	83.2%	90%	86.7%	88.7%
O=C(Nc1ccc([N+](=O)[O-])cc1O)Nc1ccccc1Br	16.9% and 34.5%	33.9%	7.34%	8.23%	13.5%	3.38%	8.53%	10.4%
